Measured values: paper PMC5540273 (PLoS ONE, 2017)

Legend:
Settings in all cases: concentration: 1 μM, replicates: in singlicate; n = 1
CLK2 = tested on: CLK2
CLK3 = tested on: CLK3
CLK4 = tested on: CLK4
CSF1R-autoinhibited = tested on: CSF1R-autoinhibited
CSF1R = tested on: CSF1R
CSK = tested on: CSK
CSNK1A1L = tested on: CSNK1A1L
CSNK1A1 = tested on: CSNK1A1
CSNK1D = tested on: CSNK1D
CSNK1E = tested on: CSNK1E
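Also: KINOMEscan kinase panel screen.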

C[C@@H](Oc1cc(-n2cnc3cc(-c4ccnc(NCCS(C)(=O)=O)c4)ccc32)sc1C(N)=O)c1ccccc1Cl [GSK907232]
%Inh (CLK2): 4%
%Inh (CLK3): 32%
%Inh (CLK4): 47%
%Inh (CSF1R-autoinhibited): 1%
%Inh (CSF1R): 38%
%Inh (CSK): 0%
%Inh (CSNK1A1L): 22%
%Inh (CSNK1A1): 0%
%Inh (CSNK1D): 0%
%Inh (CSNK1E): 17%

O=C(Nc1cccc(Oc2ccc3nc(NC(=O)C4CC4)cn3n2)c1)c1ccccc1C(F)(F)F
%Inh (CLK2): 73%
%Inh (CLK3): 32%
%Inh (CLK4): 0%
%Inh (CSF1R-autoinhibited): 88%
%Inh (CSF1R): 100%
%Inh (CSK): 11%
%Inh (CSNK1A1L): 0%
%Inh (CSNK1A1): 24%
%Inh (CSNK1D): 0%
%Inh (CSNK1E): 20%

O=C(Nc1ccccc1F)NC1CCN(c2ccnc(Nc3ccc(F)cc3)n2)CC1 [GSK1379800]
%Inh (CLK2): 0%
%Inh (CLK3): 0%
%Inh (CLK4): 0%
%Inh (CSF1R-autoinhibited): 46%
%Inh (CSF1R): 5%
%Inh (CSK): 0%
%Inh (CSNK1A1L): 27%
%Inh (CSNK1A1): 0%
%Inh (CSNK1D): 54%
%Inh (CSNK1E): 60%

Cn1cc(-c2ccc3c(c2)CCN3C(=O)Cc2cccc(Cl)c2)c2c(N)ncnc21 [GSK2606590]
%Inh (CLK2): 0%
%Inh (CLK3): 13%
%Inh (CLK4): 14%
%Inh (CSF1R-autoinhibited): 5%
%Inh (CSF1R): 97.6%
%Inh (CSK): 6%
%Inh (CSNK1A1L): 13%
%Inh (CSNK1A1): 20%
%Inh (CSNK1D): 16%
%Inh (CSNK1E): 63%

COc1ccc(Nc2nccc(NCCNC(=O)c3cc4ccccc4s3)n2)cc1 [GSK1379896]
%Inh (CLK2): 0%
%Inh (CLK3): 0%
%Inh (CLK4): 0%
%Inh (CSF1R-autoinhibited): 0%
%Inh (CSF1R): 0%
%Inh (CSK): 0%
%Inh (CSNK1A1L): 0%
%Inh (CSNK1A1): 0%
%Inh (CSNK1D): 8%
%Inh (CSNK1E): 16%

CC(C)c1nc(-c2cccc(NS(=O)(=O)c3c(F)cccc3F)c2F)c(-c2ccnc(Nc3ccc(N4CCOCC4)nc3)n2)s1 [GSK2008607]
%Inh (CLK2): 0%
%Inh (CLK3): 0%
%Inh (CLK4): 0%
%Inh (CSF1R-autoinhibited): 0%
%Inh (CSF1R): 86%
%Inh (CSK): 98%
%Inh (CSNK1A1L): 0%
%Inh (CSNK1A1): 0%
%Inh (CSNK1D): 0%
%Inh (CSNK1E): 4%

Cc1ccc(C)c(NC(=O)NC2CCN(c3ccnc(Nc4ccc(F)cc4)n3)C2)c1 (centres unmarked) [GSK1379720]
%Inh (CLK2): 0%
%Inh (CLK3): 0%
%Inh (CLK4): 0%
%Inh (CSF1R-autoinhibited): 25%
%Inh (CSF1R): 0%
%Inh (CSK): 0%
%Inh (CSNK1A1L): 0%
%Inh (CSNK1A1): 0%
%Inh (CSNK1D): 6%
%Inh (CSNK1E): 11%

Cc1ccc(F)c(C(=O)Nc2cccc(-c3nn4ccccc4c3-c3ccnc(Nc4cccc(F)c4)n3)c2)c1F [GSK361061]
%Inh (CLK2): 0%
%Inh (CLK3): 0%
%Inh (CLK4): 14%
%Inh (CSF1R-autoinhibited): 0%
%Inh (CSF1R): 98.8%
%Inh (CSK): 39%
%Inh (CSNK1A1L): 21%
%Inh (CSNK1A1): 41%
%Inh (CSNK1D): 35%
%Inh (CSNK1E): 54%

c1ccc(-c2n[nH]cc2Nc2ccnc3ccccc23)nc1 [GW694077]
%Inh (CLK2): 94.3%
%Inh (CLK3): 25%
%Inh (CLK4): 96.5%
%Inh (CSF1R-autoinhibited): 29%
%Inh (CSF1R): 7%
%Inh (CSK): 0%
%Inh (CSNK1A1L): 20%
%Inh (CSNK1A1): 40%
%Inh (CSNK1D): 55%
%Inh (CSNK1E): 63%

CN(C)Cc1ccc(-c2ccc3c(Nc4ccc(Oc5ccccn5)cc4)ccnc3c2)o1 [GW567148]
%Inh (CLK2): 0%
%Inh (CLK3): 12%
%Inh (CLK4): 0%
%Inh (CSF1R-autoinhibited): 11%
%Inh (CSF1R): 38%
%Inh (CSK): 82%
%Inh (CSNK1A1L): 9%
%Inh (CSNK1A1): 0%
%Inh (CSNK1D): 0%
%Inh (CSNK1E): 23%

FC(F)(F)c1ccc(/C=C/c2cncnc2Nc2ccc3[nH]c(Cc4ccccc4)nc3c2)cc1 [GW709199]
%Inh (CLK2): 0%
%Inh (CLK3): 11%
%Inh (CLK4): 0%
%Inh (CSF1R-autoinhibited): 0%
%Inh (CSF1R): 4%
%Inh (CSK): 0%
%Inh (CSNK1A1L): 36%
%Inh (CSNK1A1): 33%
%Inh (CSNK1D): 3%
%Inh (CSNK1E): 28%

COc1cc(Nc2nccc(-c3c(-c4cccc(NC(=O)c5c(F)cccc5F)c4)nn4ccccc34)n2)cc(OC)c1OC [GSK323521]
%Inh (CLK2): 0%
%Inh (CLK3): 31%
%Inh (CLK4): 18%
%Inh (CSF1R-autoinhibited): 0%
%Inh (CSF1R): 93%
%Inh (CSK): 1%
%Inh (CSNK1A1L): 15%
%Inh (CSNK1A1): 27%
%Inh (CSNK1D): 29%
%Inh (CSNK1E): 43%

O=C(Nc1cccc(-c2nn3ncccc3c2-c2ccnc(Nc3ccccc3)n2)c1)c1c(F)cccc1F [GSK198271]
%Inh (CLK2): 0%
%Inh (CLK3): 25%
%Inh (CLK4): 8%
%Inh (CSF1R-autoinhibited): 17%
%Inh (CSF1R): 99.7%
%Inh (CSK): 97.5%
%Inh (CSNK1A1L): 2%
%Inh (CSNK1A1): 0%
%Inh (CSNK1D): 20%
%Inh (CSNK1E): 85%

COc1cccc(NC(=O)NC2CCN(c3ccnc(Nc4cc(OC)c(OC)c(OC)c4)n3)C2)c1 (centres unmarked) [GSK1379763]
%Inh (CLK2): 11%
%Inh (CLK3): 0%
%Inh (CLK4): 0%
%Inh (CSF1R-autoinhibited): 6%
%Inh (CSF1R): 34%
%Inh (CSK): 15%
%Inh (CSNK1A1L): 0%
%Inh (CSNK1A1): 0%
%Inh (CSNK1D): 0%
%Inh (CSNK1E): 0%
